Results from PubChem BioAssay AID1159580 (chemical genetic matrix, 2015).
About 2,000 (36%) of roughly 5,500 compounds were called active. Another 18% or so got no clear call; they are omitted. Rule as the data show it: active = normalized growth mostly below about 0.91 (no sharp cut-off); inconclusive = no clear call, values can overlap the other calls; inactive = mostly above about 0.92. This is one part of the list.

Experiment: chemical genetic growth profiling, strain panel (AID 1159580);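 also: tested at 20 µM; growth read once vehicle control cultures reached saturation at 30 °C; 1 = growth at the plate median or of vehicle wells; lower values mean less growth of the strain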
Settings: growth OD
[1] = S. cerevisiae deletion strains, locus YHR030C, strain SLT2, active compounds read low
[2] = S. cerevisiae deletion strains, locus YAL013W, strain DEP1, active compounds read low
[3] = S. cerevisiae deletion strains, locus YBR229C, strain ROT2, active compounds read low
[4] = S. cerevisiae deletion strains, locus YDL101C, strain DUN1, active compounds read low
[5] = S. cerevisiae deletion strains, locus YDR150W, strain NUM1, active compounds read low
[6] = S. cerevisiae deletion strains, locus YEL061C, strain CIN8, active compounds read low
[7] = S. cerevisiae deletion strains, locus YGR078C, strain PAC10, active compounds read low
[8] = S. cerevisiae deletion strains, locus YHR087W, strain rtc3, active compounds read low
[9] = S. cerevisiae deletion strains, locus YJR043C, strain POL32, active compounds read low
[10] = S. cerevisiae deletion strains, locus YJR075W, strain HOC1, active compounds read low
[11] = S. cerevisiae deletion strains, locus YLR039C, strain RIC1, active compounds read low
[12] = S. cerevisiae deletion strains, locus YLR058C, strain SHM2 (second series), active compounds read low
[13] = S. cerevisiae deletion strains, locus YLR085C, strain ARP6, active compounds read low
[14] = S. cerevisiae deletion strains, locus YLR262C, strain YPT6, active compounds read low
[15] = S. cerevisiae deletion strains, locus YML094W, strain GIM5, active compounds read low
[16] = S. cerevisiae deletion strains, locus YMR219W, strain ESC1, active compounds read low
[17] = S. cerevisiae deletion strains, locus YMR263W, strain SAP30, active compounds read low
[18] = S. cerevisiae deletion strains, locus YNL153C, strain GIM3, active compounds read low
[19] = S. cerevisiae deletion strains, locus YNL298W, strain CLA4 (second series), active compounds read low
[20] = S. cerevisiae deletion strains, locus YNL322C, strain KRE1, active compounds read low
[21] = S. cerevisiae deletion strains, locus YNR030W, strain Alg12, active compounds read low
[22] = S. cerevisiae deletion strains, locus YPL055C, strain LGE1, active compounds read low
[23] = S. cerevisiae deletion strains, locus YPL241C, strain CIN2, active compounds read low
[24] = S. cerevisiae deletion strains, locus YPR135W, strain CTF4, active compounds read low
[25] = S. cerevisiae deletion strains, locus YDL134C, strain PPH21, active compounds read low
[26] = S. cerevisiae deletion strains, locus YMR307W, strain GAS1, active compounds read low

Measured: normalized growth

C[C@H]1O[C@H](O[C@H]2[C@H](O)[C@@H](O)[C@@H](O[C@H]3[C@H](O)[C@@H](O)C(O)O[C@@H]3CO)O[C@@H]2CO)[C@H](O)[C@@H](O)[C@@H]1N[C@H]1C=C(CO)[C@@H](O)[C@H](O)[C@H]1O (stereo partly drawn)
inactive: S. cerevisiae deletion strains, locus YAL021C, strain ccr4, active compounds read low 0.999 | S. cerevisiae deletion strains, locus YAL026C, strain drs2, active compounds read low 1.03 | S. cerevisiae deletion strains, locus YAL030W, strain snc1, active compounds read low 0.993 | S. cerevisiae deletion strains, locus YBL061C, strain skt5, active compounds read low 0.984 | S. cerevisiae deletion strains, locus YBR009C, strain hhf1, active compounds read low 1.01 | S. cerevisiae deletion strains, locus YBR023C, strain chs3, active compounds read low 1.01 | S. cerevisiae deletion strains, locus YBR171W, strain sec66, active compounds read low 0.979 | S. cerevisiae deletion strains, locus YBR231C, strain swc5, active compounds read low 0.982 | S. cerevisiae deletion strains, locus YBR279W, strain paf1, active compounds read low 1.01 | S. cerevisiae deletion strains, locus YCL011C, strain gbp2, active compounds read low 1.03 | S. cerevisiae deletion strains, locus YCL016C, strain dcc1, active compounds read low 1.02 | S. cerevisiae deletion strains, locus YCL069W, strain vba3, active compounds read low 1 | S. cerevisiae deletion strains, locus YCR088W, strain abp1, active compounds read low 0.991 | S. cerevisiae deletion strains, locus YDL005C, strain med2, active compounds read low 1 | S. cerevisiae deletion strains, locus YDL040C, strain nat1, active compounds read low 0.99 | S. cerevisiae deletion strains, locus YDR001C, strain nth1, active compounds read low 0.995 | S. cerevisiae deletion strains, locus YDR069C, strain doa4, active compounds read low 0.985 | S. cerevisiae deletion strains, locus YDR137W, strain rgp1, active compounds read low 0.998 | S. cerevisiae deletion strains, locus YDR159W, strain sac3, active compounds read low 0.981 | S. cerevisiae deletion strains, locus YDR195W, strain ref2 0.936 | S. cerevisiae deletion strains, locus YDR297W, strain sur2, active compounds read low 0.988 | S. cerevisiae deletion strains, locus YDR334W, strain swr1, active compounds read low 0.983 | S. cerevisiae deletion strains, locus YDR335W, strain msn5, active compounds read low 0.974 | S. cerevisiae deletion strains, locus YDR392W, strain spt3, active compounds read low 1.04 | S. cerevisiae deletion strains, locus YEL003W, strain gim4, active compounds read low 0.974 | S. cerevisiae deletion strains, locus YEL037C, strain rad23, active compounds read low 0.988 | S. cerevisiae deletion strains, locus YEL061C, strain CIN8 (second series), active compounds read low 0.994 | S. cerevisiae deletion strains, locus YER015W, strain faa2, active compounds read low 1.01 | S. cerevisiae deletion strains, locus YER016W, strain bim1, active compounds read low 1 | S. cerevisiae deletion strains, locus YER111C, strain swi4, active compounds read low 0.984 | S. cerevisiae deletion strains, locus YER155C, strain BEM2 (second series), active compounds read low 0.977 | S. cerevisiae deletion strains, locus YFR010W, strain ubp6, active compounds read low 0.978 | S. cerevisiae deletion strains, locus YGL167C, strain pmr1, active compounds read low 0.974 | S. cerevisiae deletion strains, locus YGL173C, strain kem1, active compounds read low 0.955 | S. cerevisiae deletion strains, locus YGL227W, strain vid30, active compounds read low 0.987 | S. cerevisiae deletion strains, locus YGL240W, strain doc1, active compounds read low 0.964 | S. cerevisiae deletion strains, locus YGL253W, strain hxk2, active compounds read low 0.999 | S. cerevisiae deletion strains, locus YHR013C, strain ard1, active compounds read low 0.992 | S. cerevisiae deletion strains, locus YHR027C, strain rpn1, active compounds read low 1.01 | [1] 0.955 | S. cerevisiae deletion strains, locus YHR079C, strain IRE1, active compounds read low 0.959 | S. cerevisiae deletion strains, locus YHR142W, strain chs7, active compounds read low 0.989 | S. cerevisiae deletion strains, locus YJL092W, strain hpr5, active compounds read low 0.977 | S. cerevisiae deletion strains, locus YJL095W, strain BCK1 (second series), active compounds read low 0.993 | S. cerevisiae deletion strains, locus YJL095W, strain BCK1, active compounds read low 0.957 | S. cerevisiae deletion strains, locus YJL115W, strain asf1, active compounds read low 0.974 | S. cerevisiae deletion strains, locus YJL129C, strain trk1, active compounds read low 0.969 | S. cerevisiae deletion strains, locus YJL154C, strain vps35, active compounds read low 0.964 | S. cerevisiae deletion strains, locus YJL164C, strain tpk1, active compounds read low 1.01 | S. cerevisiae deletion strains, locus YJL166W, strain qcr8, active compounds read low 0.971 | S. cerevisiae deletion strains, locus YJL187C, strain SWE1, active compounds read low 0.999 | S. cerevisiae deletion strains, locus YJR066W, strain TOR1, active compounds read low 0.916 | S. cerevisiae deletion strains, locus YKL160W, strain elf1, active compounds read low 0.968 | S. cerevisiae deletion strains, locus YKR026C, strain gcn3, active compounds read low 0.995 | S. cerevisiae deletion strains, locus YKR091W, strain srl3, active compounds read low 0.988 | S. cerevisiae deletion strains, locus YLL001W, strain dnm1, active compounds read low 0.945 | S. cerevisiae deletion strains, locus YLL026W, active compounds read low 1.01 | S. cerevisiae deletion strains, locus YLL041C, strain sdh2, active compounds read low 0.988 | S. cerevisiae deletion strains, locus YLR027C, strain aat2, active compounds read low 0.993 | S. cerevisiae deletion strains, locus YLR113W, strain HOG1, active compounds read low 0.933 | S. cerevisiae deletion strains, locus YLR221C, strain rsa3, active compounds read low 1.03 | S. cerevisiae deletion strains, locus YLR258W, strain gsy2, active compounds read low 1.01 | S. cerevisiae deletion strains, locus YLR262C, strain YPT6 (second series), active compounds read low 0.959 | S. cerevisiae deletion strains, locus YLR320W, strain mms22, active compounds read low 1.01 | S. cerevisiae deletion strains, locus YLR342W, strain FKS1, active compounds read low 0.973 | S. cerevisiae deletion strains, locus YLR357W, strain rsc2, active compounds read low 0.985 | S. cerevisiae deletion strains, locus YLR370C, strain arc18, active compounds read low 0.993 | S. cerevisiae deletion strains, locus YLR384C, strain iki3, active compounds read low 0.977 | S. cerevisiae deletion strains, locus YML120C, strain ndi1, active compounds read low 0.98 | S. cerevisiae deletion strains, locus YMR058W, strain fet3, active compounds read low 0.996 | S. cerevisiae deletion strains, locus YMR125W, strain sto1, active compounds read low 0.996 | S. cerevisiae deletion strains, locus YMR129W, active compounds read low 0.989 | S. cerevisiae deletion strains, locus YMR205C, strain PFK2, active compounds read low 0.983 | S. cerevisiae deletion strains, locus YMR231W, strain pep5, active compounds read low 0.991 | S. cerevisiae deletion strains, locus YNL071W, strain lat1, active compounds read low 1.01 | S. cerevisiae deletion strains, locus YNL183C, strain NPR1, active compounds read low 0.923 | S. cerevisiae deletion strains, locus YNL209W, strain ssb2, active compounds read low 1.01 | S. cerevisiae deletion strains, locus YNL248C, strain rpa49, active compounds read low 1.01 | S. cerevisiae deletion strains, locus YNL322C, strain KRE1 (second series), active compounds read low 0.988 | S. cerevisiae deletion strains, locus YNR049C, strain mso1, active compounds read low 0.987 | S. cerevisiae deletion strains, locus YOR001W, strain rrp6, active compounds read low 0.96 | S. cerevisiae deletion strains, locus YOR070C, strain gyp1, active compounds read low 1.01 | S. cerevisiae deletion strains, locus YOR080W, strain dia2, active compounds read low 0.98 | S. cerevisiae deletion strains, locus YOR083W, strain WHI5, active compounds read low 0.987 | S. cerevisiae deletion strains, locus YOR106W, strain vam3, active compounds read low 0.979 | S. cerevisiae deletion strains, locus YOR231W, strain MKK1, active compounds read low 0.953 | S. cerevisiae deletion strains, locus YOR265W, strain rbl2, active compounds read low 0.992 | S. cerevisiae deletion strains, locus YOR270C, strain vph1, active compounds read low 1 | S. cerevisiae deletion strains, locus YOR290C, strain snf2, active compounds read low 1.01 | S. cerevisiae deletion strains, locus YPL051W, strain arl3, active compounds read low 1 | S. cerevisiae deletion strains, locus YPL078C, strain atp4, active compounds read low 0.948 | S. cerevisiae deletion strains, locus YPL106C, strain sse1, active compounds read low 1.02 | S. cerevisiae deletion strains, locus YPL240C, strain hsp82, active compounds read low 0.988 | S. cerevisiae deletion strains, locus YPL256C, strain CLN2, active compounds read low 0.967

COc1ccc(Br)c(-c2nnc(-c3ccccc3[N+](=O)[O-])o2)c1
inactive: [2] 0.993 | [3] 1.01 | [4] 0.985 | [5] 0.943 | [6] 0.973 | [7] 1.02 | [1] 0.964 | [8] 1.02 | [9] 0.955 | [10] 0.975 | S. cerevisiae deletion strains, locus YKL190W, strain CNB1, active compounds read low 1.01 | [11] 1.07 | [12] 1.02 | [13] 0.953 | [14] 1.06 | [15] 1 | [16] 1.01 | [17] 0.978 | S. cerevisiae deletion strains, locus YNL128W, strain TEP1, active compounds read low 1.04 | [18] 1 | [19] 0.985 | [20] 1.01 | [21] 1 | [22] 0.953 | [23] 0.977 | [24] 1.07

O=[N+]([O-])c1cccnc1Oc1ccc(Cl)cc1
active: S. cerevisiae deletion strains, locus YCL061C, strain MRC1, active compounds read low 0.895 | [4] 0.875 | [7] 0.886 | [1] 0.543 | [9] 0.886 | [11] 0.657 | [14] 0.707 | [18] 0.919 | [20] 0.933 | [24] 0.613
inactive: [2] 0.94 | [3] 0.939 | [25] 0.973 | [5] 0.917 | [6] 0.977 | [8] 0.93 | [10] 0.933 | [12] 0.95 | [13] 0.789 | [15] 0.937 | [16] 0.954 | [17] 0.936 | [19] 0.858 | [21] 0.906 | [22] 0.959 | [23] 0.935 | S. cerevisiae strains, strain wild type, active compounds read low 0.917

O=[N+]([O-])c1ccc(Oc2c(Cl)cccc2Cl)c(Cl)c1Oc1c(Cl)cccc1Cl
inactive: [2] 0.98 | [3] 0.981 | [4] 0.95 | [25] 0.993 | [5] 0.992 | [6] 0.998 | [7] 0.984 | [1] 0.956 | [8] 1.04 | [9] 0.961 | [10] 1.04 | [11] 0.902 | [12] 0.991 | [13] 0.976 | [14] 0.949 | [15] 1.01 | [16] 1 | [17] 1.01 | [26] 1.02 | [18] 0.986 | [19] 0.953 | [20] 0.987 | [21] 0.969 | [22] 1 | [23] 0.961 | [24] 0.901

CN1CCCC1c1cccnc1 (stereo not drawn)
inactive: [2] 0.987 | S. cerevisiae deletion strains, locus YAL040C, strain CLN3, active compounds read low 0.984 | S. cerevisiae deletion strains, locus YCL061C, strain MRC1 (second series), active compounds read low 0.981 | [5] 0.981 | S. cerevisiae deletion strains, locus YDR363W, strain ESC2, active compounds read low 1.02 | S. cerevisiae deletion strains, locus YER002W, strain NOP16, active compounds read low 0.994 | [26] 1.03 | [18] 0.986 | S. cerevisiae deletion strains, locus YNL175C, strain NOP13, active compounds read low 0.992 | S. cerevisiae deletion strains, locus YNL197C, strain WHI3, active compounds read low 0.995 | S. cerevisiae deletion strains, locus YNL224C, strain SQS1, active compounds read low 0.991 | [20] 0.98 | S. cerevisiae deletion strains, locus YOR083W, strain WHI5 (second series), active compounds read low 0.988 | [22] 1 | [23] 0.984
